# Results published in PubChem BioAssay (NCATS).
# Inconclusive results are not listed. A call without a number means that no potency is given here. The source made the active and inactive calls. Unless noted, calls follow the shape of the dose curve; as a rule, active = well fitted curve in the direction sought with a large enough effect; inconclusive = small, poorly fitted or top-dose-only effect, or another doubt; inactive = no such curve, though single readings can be large; an effect the other way counts as inactive or inconclusive.
# What was measured:
# [1] = molecular target: Mitogen-activated protein kinase 10 (Mus musculus) (UniProt Q61831); assay: JNK3 AlphaScreen Assay (AID 530; active = well fitted curve in either direction with a large enough effect, not every such curve was filed as active;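 also: kinase came from lysate of stimulated human HepG2 cells; signal reports phosphorylation of biotinylated GST-cJun 1-79 at Ser73 with 10 µM ATP; series mostly up to about 57 µM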)
# Summary of the method: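 Phosphorylation of biotinylated GST-cJun(1-79) at Ser73 is measured by AlphaScreen proximity luminescence. Enzyme is JNK3 in HepG2 lysates activated with interleukin-1beta and tumor necrosis factor alpha; ATP is 10 uM final.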
# [2] = molecular target: 3',5'-cyclic-AMP phosphodiesterase 4B (Homo sapiens) (UniProt Q07343); assay: qHTS Assay for Inhibitors of PDE-IV (AID 607; active = well fitted activation curve with a large enough effect in the main read-out, with a control signal flat, not every such curve was filed as active)
# Chain of 3',5'-cyclic-AMP phosphodiesterase 4B (Homo sapiens) (Q07343 whole entry, looked up): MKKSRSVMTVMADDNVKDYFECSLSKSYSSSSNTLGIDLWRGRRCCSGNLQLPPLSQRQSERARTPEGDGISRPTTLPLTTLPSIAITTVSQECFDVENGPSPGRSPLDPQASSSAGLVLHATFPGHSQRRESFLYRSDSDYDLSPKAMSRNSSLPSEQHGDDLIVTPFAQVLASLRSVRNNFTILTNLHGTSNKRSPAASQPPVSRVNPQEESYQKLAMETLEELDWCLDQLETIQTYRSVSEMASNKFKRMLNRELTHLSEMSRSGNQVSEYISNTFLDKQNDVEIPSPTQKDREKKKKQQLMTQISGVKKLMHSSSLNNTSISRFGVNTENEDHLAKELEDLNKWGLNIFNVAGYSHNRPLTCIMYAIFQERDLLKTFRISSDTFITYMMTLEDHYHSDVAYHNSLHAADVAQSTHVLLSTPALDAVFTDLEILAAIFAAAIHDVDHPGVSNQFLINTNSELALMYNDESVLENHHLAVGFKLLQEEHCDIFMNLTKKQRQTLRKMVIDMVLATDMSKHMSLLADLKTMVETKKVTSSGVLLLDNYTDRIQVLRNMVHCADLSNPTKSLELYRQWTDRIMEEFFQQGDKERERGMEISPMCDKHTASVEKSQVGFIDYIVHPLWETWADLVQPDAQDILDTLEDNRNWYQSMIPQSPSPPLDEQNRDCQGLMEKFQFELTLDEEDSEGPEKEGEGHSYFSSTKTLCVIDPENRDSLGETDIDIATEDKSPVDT
# Summary of the method: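 ACTOne HEK293 cells carry a modified cAMP-gated CNG channel and express endogenous PDE4; plated 1000 cells/well, compounds up to 22.9 uM final. Membrane-potential dye fluorescence (ex 535/em 590) was read; parental cells received 10 uM forskolin + 100 uM RO 20-1724.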
# [3] = molecular target: Cytochrome P450 3A4 (Homo sapiens) (UniProt P08684); assay: qHTS Assay for Inhibitors and Substrates of Cytochrome P450 3A4 (AID 884); also: nearly all actives have a fitted effect of over 50% in size; also: potency is read from the fitted curve at half-maximal effect
# Chain of Cytochrome P450 3A4 (Homo sapiens) (P08684 whole entry, looked up): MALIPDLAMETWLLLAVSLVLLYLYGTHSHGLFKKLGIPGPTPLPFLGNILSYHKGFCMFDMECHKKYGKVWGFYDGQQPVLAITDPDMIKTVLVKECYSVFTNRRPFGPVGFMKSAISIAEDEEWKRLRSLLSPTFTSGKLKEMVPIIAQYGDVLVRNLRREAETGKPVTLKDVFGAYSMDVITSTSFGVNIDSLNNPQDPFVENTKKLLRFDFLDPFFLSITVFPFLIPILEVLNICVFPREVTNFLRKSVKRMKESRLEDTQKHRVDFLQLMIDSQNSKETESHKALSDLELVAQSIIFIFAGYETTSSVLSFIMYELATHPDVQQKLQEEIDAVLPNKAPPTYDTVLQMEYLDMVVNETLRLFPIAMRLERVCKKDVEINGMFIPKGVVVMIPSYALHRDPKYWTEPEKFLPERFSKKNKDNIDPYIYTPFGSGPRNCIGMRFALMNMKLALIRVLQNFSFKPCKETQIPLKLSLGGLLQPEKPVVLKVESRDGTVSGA
# Summary of the method: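 Luminescent readout of luciferin produced by CYP3A4 (20 nM) dealkylation of Luciferin-PPXE, 25 uM (its KM). NADPH-driven reaction ran 60 min at RT after 10 min compound preincubation; data scaled to 57 uM ketoconazole as 100% inhibition.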
# [4] = molecular target: Cytochrome P450 2C9 (Homo sapiens) (UniProt P11712); assay: qHTS Assay for Inhibitors and Substrates of Cytochrome P450 2C9 (AID 883); also: potency is read from the fitted curve at half-maximal effect; nearly all actives have a fitted effect of over 60% in size
# Chain of Cytochrome P450 2C9 (Homo sapiens) (P11712 whole entry, looked up): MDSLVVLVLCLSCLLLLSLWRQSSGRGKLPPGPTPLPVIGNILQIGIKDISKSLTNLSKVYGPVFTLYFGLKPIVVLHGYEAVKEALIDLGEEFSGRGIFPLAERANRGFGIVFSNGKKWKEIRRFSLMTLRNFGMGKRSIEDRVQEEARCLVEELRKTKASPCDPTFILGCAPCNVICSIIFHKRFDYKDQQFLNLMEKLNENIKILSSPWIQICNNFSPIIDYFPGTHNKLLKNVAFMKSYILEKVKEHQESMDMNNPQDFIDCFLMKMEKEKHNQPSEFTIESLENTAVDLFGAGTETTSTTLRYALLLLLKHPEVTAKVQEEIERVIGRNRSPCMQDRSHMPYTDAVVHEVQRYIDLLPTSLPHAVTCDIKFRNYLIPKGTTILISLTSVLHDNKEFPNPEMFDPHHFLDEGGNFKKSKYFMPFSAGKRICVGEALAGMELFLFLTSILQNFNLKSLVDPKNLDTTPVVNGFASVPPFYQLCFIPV
# Summary of the method: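 A luminogenic readout tracked human CYP2C9 (10nM) converting deoxyluciferin (100uM, at KM) in 25mM KPO4 during 60 min at 37C with regenerated NADPH. Values normalized to 57uM sulphaphenazole as complete inhibition.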
# [5] = molecular target: Cytochrome P450 3A4 (Homo sapiens) (UniProt P08684); assay: qHTS Assay for Activators of Cytochrome P450 3A4 (AID 885); also: nearly all actives have a fitted effect of over 65% in size
# Summary of the method: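 CYP3A4 activity: Luciferin-PPXE O-dealkylation, 25uM substrate, 200mM KPO4, RT throughout. Read-out is luciferase luminescence; higher values reflect activation.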
# [6] = molecular target: Cytochrome P450 2C19 (Homo sapiens) (UniProt P33261); assay: qHTS Assay for Inhibitors and Substrates of Cytochrome P450 2C19 (AID 899); also: potency is read from the fitted curve at half-maximal effect; nearly all actives have a fitted effect of over 60% in size
# Chain of Cytochrome P450 2C19 (Homo sapiens) (P33261 whole entry, looked up): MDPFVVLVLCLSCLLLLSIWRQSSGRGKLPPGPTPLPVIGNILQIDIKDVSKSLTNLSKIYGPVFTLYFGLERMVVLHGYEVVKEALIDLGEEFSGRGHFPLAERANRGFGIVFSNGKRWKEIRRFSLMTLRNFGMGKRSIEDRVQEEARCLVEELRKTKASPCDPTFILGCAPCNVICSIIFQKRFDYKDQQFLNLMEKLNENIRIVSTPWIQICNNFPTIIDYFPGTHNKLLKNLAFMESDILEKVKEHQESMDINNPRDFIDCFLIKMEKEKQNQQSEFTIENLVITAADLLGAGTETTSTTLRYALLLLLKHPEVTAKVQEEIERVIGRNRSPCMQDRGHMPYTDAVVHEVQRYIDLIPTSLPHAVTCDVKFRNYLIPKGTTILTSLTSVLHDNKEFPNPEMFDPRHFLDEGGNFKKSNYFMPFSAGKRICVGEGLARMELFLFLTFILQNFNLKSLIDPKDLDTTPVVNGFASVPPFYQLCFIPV
# Summary of the method: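 NADPH-dependent conversion of Luciferin-H EGE (10uM, at KM) by 5nM enzyme in 50mM KPO4, 60 min at 37C following 10 min compound preincubation. Stopped with luciferin detection buffer; luminescence read after 20 min.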
smiles,measurement,setting,value
COC(=O)[C@@]1(Cc2ccccc2)[C@H]2c3cc(C(=O)N(C)C)n(Cc4ccccc4)c3C[C@H]2CN1C(=O)c1ccccc1,outcome,[1],inactive
same,outcome,[2],inactive
COC(=O)[C@@]1(Cc2ccc(OC)cc2)[C@H]2c3cc(C(=O)N(C)C)n(Cc4nc5ccccc5[nH]4)c3C[C@H]2CN1C(=O)c1ccccc1,outcome,[1],inactive
same,outcome,[2],inactive
CC(Cc1ccccc1)C(=O)N1CCN(C)CC1 (stereo unspecified),outcome,[1],inactive
same,Potency,[3],inactive
COC(=O)[C@@]1(Cc2ccc(F)cc2)[C@H]2c3cc(C(=O)N4CCCC4)n(Cc4ccc(C(F)(F)F)nc4)c3C[C@H]2CN1C(=O)c1ccccc1,outcome,[1],inactive
same,outcome,[2],inactive
CCCCCCN(C(=O)CCCCCN1C(=O)NC(c2ccc(-c3ccccc3)cc2)C(C(=O)OCc2ccccc2)=C1C)C(C(=O)NCCCC)c1ccc(-c2ccccc2)cc1 (stereo unspecified),outcome,[1],inactive
same,Potency,[3],inactive
COC(=O)[C@@]1(Cc2ccccc2)[C@H]2c3cc(C(=O)N4CCCC4)n(CCN4CNCC4=O)c3C[C@H]2CN1C(=O)c1ccccc1,outcome,[1],inactive
same,outcome,[2],inactive
same,Potency,[4],2000 nM (active)
same,Potency,[5],inactive
CC(C)CC1(C(=O)O)C=CCN1C(=O)c1ccccc1 (stereo unspecified),outcome,[1],inactive
same,Potency,[3],inactive
COC(=O)N1CC=CC1(C)C(=O)O (stereo unspecified),outcome,[1],inactive
same,Potency,[3],inactive
COC(=O)[C@@]1(Cc2ccccc2)C=C[C@@H](C)N1C(=O)c1ccccc1,outcome,[1],inactive
same,Potency,[3],inactive
COC(=O)[C@@]1(Cc2ccccc2)[C@H]2c3cc(C(=O)N(C)C)n(Cc4cc(C)n(C)n4)c3C[C@H]2CN1C(=O)c1ccccc1,outcome,[1],inactive
same,outcome,[2],inactive
COC(=O)[C@@]1(Cc2ccccc2)[C@H]2c3cc(C(=O)N4CCCC4)[nH]c3C[C@H]2CN1C(=O)c1ccccc1,outcome,[1],inactive
same,outcome,[2],inactive
same,Potency,[4],794 nM (active)
same,Potency,[3],2510 nM (active)
same,Potency,[5],inactive
same,Potency,[6],501 nM (active)
COC(=O)[C@@]1(Cc2ccc(F)cc2)[C@H]2c3cc(C(=O)N4CCCC4)n(CC4CC4)c3C[C@H]2CN1C(=O)c1ccccc1,outcome,[1],inactive
same,outcome,[2],inactive
C[C@H](CO)NC(=O)[C@H](C)[C@H]1C[C@]1(C)[C@H](NC(=O)OCc1ccccc1)c1ccccc1,outcome,[1],inactive
same,outcome,[2],inactive
same,Potency,[3],3980 nM (active)
same,Potency,[5],inactive
same,Potency,[6],631 nM (active)
C[C@@H](C(=O)Nc1ccc2ccccc2c1)[C@H]1C[C@]1(C)[C@H](NC(=O)c1ccccc1)c1ccccc1,outcome,[1],inactive
same,outcome,[2],inactive
COC(=O)[C@@]1(Cc2ccc(OC)cc2)[C@H]2c3cc(C(=O)N4CCCC4)n(Cc4nc5ccccc5[nH]4)c3C[C@H]2CN1C(=O)c1ccccc1,outcome,[1],inactive
same,outcome,[2],inactive
same,Potency,[3],2000 nM (active)
same,Potency,[5],inactive
